This note sets out measurements from paper PMC11006913.

Positions count from the first letter of the chain named.

In assay [1] the target is T1, NKX2-6 (Homo sapiens, UniProt A6NCS4 118-204).
T1 sequence: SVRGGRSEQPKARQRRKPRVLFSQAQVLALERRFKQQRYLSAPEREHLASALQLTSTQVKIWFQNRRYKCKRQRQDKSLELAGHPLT
Briefly: PBM; 200 nM protein, PBS. The conditions noted are these: dsDNA, one strand shown.

Assay [2] has as its target T2, NKX2-6 (Homo sapiens, UniProt A6NCS4 118-204, F151L).
T2 sequence: T1 sequence with F34L
Briefly: PBM; 200 nM protein, PBS. As to conditions: dsDNA, one strand shown.

ACTTGACT: the binding signal with NKX2-6 [1] is 12.4 upbm affinity estimate (log intensity, higher = more binding, comparable within an allelic series); with NKX2-6 [2], 10.4 upbm affinity estimate (log intensity, higher = more binding, comparable within an allelic series).

Regarding CCCGCGTC, the binding signal was 9.23 upbm affinity estimate (log intensity, higher = more binding, comparable within an allelic series) with NKX2-6 [1] and 9.39 upbm affinity estimate (log intensity, higher = more binding, comparable within an allelic series) with NKX2-6 [2].

In the case of GCATCGGC, the binding signal with NKX2-6 [1] was 9.23 upbm affinity estimate (log intensity, higher = more binding, comparable within an allelic series); in the assay with NKX2-6 [2], 9.43 upbm affinity estimate (log intensity, higher = more binding, comparable within an allelic series).

In the case of CACGGGTC, the binding signal was 9.25 upbm affinity estimate (log intensity, higher = more binding, comparable within an allelic series) with NKX2-6 [1] and 9.31 upbm affinity estimate (log intensity, higher = more binding, comparable within an allelic series) with NKX2-6 [2].

Consider CACACGGA, for which the binding signal in the assay with NKX2-6 [1] was 9.29 upbm affinity estimate (log intensity, higher = more binding, comparable within an allelic series); with NKX2-6 [2], 9.43 upbm affinity estimate (log intensity, higher = more binding, comparable within an allelic series).

Regarding CCGGGTCC, the binding signal with NKX2-6 [1] is 9.7 upbm affinity estimate (log intensity, higher = more binding, comparable within an allelic series); with NKX2-6 [2], 9.17 upbm affinity estimate (log intensity, higher = more binding, comparable within an allelic series).

Consider CAGGGACG, for which the binding signal was 9.36 upbm affinity estimate (log intensity, higher = more binding, comparable within an allelic series) with NKX2-6 [1] and 9.43 upbm affinity estimate (log intensity, higher = more binding, comparable within an allelic series) with NKX2-6 [2].

Take CGGCGTGA: the binding signal was 9.3 upbm affinity estimate (log intensity, higher = more binding, comparable within an allelic series) with NKX2-6 [1] and 9.33 upbm affinity estimate (log intensity, higher = more binding, comparable within an allelic series) in the assay with NKX2-6 [2].

On to CAGCTCAG, for which the binding signal in the assay with NKX2-6 [1] is 9.47 upbm affinity estimate (log intensity, higher = more binding, comparable within an allelic series); with NKX2-6 [2], 9.39 upbm affinity estimate (log intensity, higher = more binding, comparable within an allelic series).

For AACCGGAG, the binding signal in the assay with NKX2-6 [1] was 9.55 upbm affinity estimate (log intensity, higher = more binding, comparable within an allelic series); with NKX2-6 [2] it was 9.32 upbm affinity estimate (log intensity, higher = more binding, comparable within an allelic series).

As for CCGCGTTC, the binding signal with NKX2-6 [1] is 9.4 upbm affinity estimate (log intensity, higher = more binding, comparable within an allelic series); with NKX2-6 [2] it was 9.39 upbm affinity estimate (log intensity, higher = more binding, comparable within an allelic series).

As to CCTTAATC, the binding signal is 11.3 upbm affinity estimate (log intensity, higher = more binding, comparable within an allelic series) with NKX2-6 [1] and 9.82 upbm affinity estimate (log intensity, higher = more binding, comparable within an allelic series) with NKX2-6 [2].

In the case of AGACGCTG, the binding signal with NKX2-6 [1] was 9.21 upbm affinity estimate (log intensity, higher = more binding, comparable within an allelic series); in the assay with NKX2-6 [2], 9.48 upbm affinity estimate (log intensity, higher = more binding, comparable within an allelic series).

As to ATGCCCTG, the binding signal with NKX2-6 [1] was 9.6 upbm affinity estimate (log intensity, higher = more binding, comparable within an allelic series); in the assay with NKX2-6 [2], 9.34 upbm affinity estimate (log intensity, higher = more binding, comparable within an allelic series).

Consider ACTACTTA, for which the binding signal with NKX2-6 [1] is 13.5 upbm affinity estimate (log intensity, higher = more binding, comparable within an allelic series); in the assay with NKX2-6 [2] it was 10.5 upbm affinity estimate (log intensity, higher = more binding, comparable within an allelic series).

On to GGCGTTAC, for which the binding signal with NKX2-6 [1] is 9.36 upbm affinity estimate (log intensity, higher = more binding, comparable within an allelic series); with NKX2-6 [2], 9.53 upbm affinity estimate (log intensity, higher = more binding, comparable within an allelic series).

For AGTGGCTA, the binding signal was 11.9 upbm affinity estimate (log intensity, higher = more binding, comparable within an allelic series) with NKX2-6 [1] and 9.95 upbm affinity estimate (log intensity, higher = more binding, comparable within an allelic series) with NKX2-6 [2].

For CGTCTGGC, the binding signal is 9.46 upbm affinity estimate (log intensity, higher = more binding, comparable within an allelic series) with NKX2-6 [1] and 9.41 upbm affinity estimate (log intensity, higher = more binding, comparable within an allelic series) with NKX2-6 [2].

Consider AACACGCC, for which the binding signal in the assay with NKX2-6 [1] is 9.5 upbm affinity estimate (log intensity, higher = more binding, comparable within an allelic series); with NKX2-6 [2] it was 9.31 upbm affinity estimate (log intensity, higher = more binding, comparable within an allelic series).

With CCGCGCAC, the binding signal in the assay with NKX2-6 [1] is 9.44 upbm affinity estimate (log intensity, higher = more binding, comparable within an allelic series); with NKX2-6 [2] it was 9.51 upbm affinity estimate (log intensity, higher = more binding, comparable within an allelic series).

Turning to TGGTACCA, the binding signal in the assay with NKX2-6 [1] was 9.64 upbm affinity estimate (log intensity, higher = more binding, comparable within an allelic series); in the assay with NKX2-6 [2] it was 9.28 upbm affinity estimate (log intensity, higher = more binding, comparable within an allelic series).

For CGTTTGCC, the binding signal was 9.35 upbm affinity estimate (log intensity, higher = more binding, comparable within an allelic series) with NKX2-6 [1] and 9.53 upbm affinity estimate (log intensity, higher = more binding, comparable within an allelic series) with NKX2-6 [2].

On to GGAAAGTA, for which the binding signal was 11.2 upbm affinity estimate (log intensity, higher = more binding, comparable within an allelic series) with NKX2-6 [1] and 9.87 upbm affinity estimate (log intensity, higher = more binding, comparable within an allelic series) with NKX2-6 [2].

Take CATGTGGG: the binding signal is 9.41 upbm affinity estimate (log intensity, higher = more binding, comparable within an allelic series) with NKX2-6 [1] and 9.56 upbm affinity estimate (log intensity, higher = more binding, comparable within an allelic series) in the assay with NKX2-6 [2].

Turning to CCGTAGCA, the binding signal in the assay with NKX2-6 [1] was 9.41 upbm affinity estimate (log intensity, higher = more binding, comparable within an allelic series); with NKX2-6 [2], 9.46 upbm affinity estimate (log intensity, higher = more binding, comparable within an allelic series).

In the case of CGGGGGCC, the binding signal in the assay with NKX2-6 [1] is 9.04 upbm affinity estimate (log intensity, higher = more binding, comparable within an allelic series); with NKX2-6 [2], 9.04 upbm affinity estimate (log intensity, higher = more binding, comparable within an allelic series).
